Test [1] addresses Tyrosine-protein kinase SYK (Homo sapiens) (UniProt P43405). Particulars: at 1 µM.
In test [2] the target is T1, Tyrosine-protein kinase Tec (Homo sapiens) (UniProt P42680).
T1 sequence (whole entry): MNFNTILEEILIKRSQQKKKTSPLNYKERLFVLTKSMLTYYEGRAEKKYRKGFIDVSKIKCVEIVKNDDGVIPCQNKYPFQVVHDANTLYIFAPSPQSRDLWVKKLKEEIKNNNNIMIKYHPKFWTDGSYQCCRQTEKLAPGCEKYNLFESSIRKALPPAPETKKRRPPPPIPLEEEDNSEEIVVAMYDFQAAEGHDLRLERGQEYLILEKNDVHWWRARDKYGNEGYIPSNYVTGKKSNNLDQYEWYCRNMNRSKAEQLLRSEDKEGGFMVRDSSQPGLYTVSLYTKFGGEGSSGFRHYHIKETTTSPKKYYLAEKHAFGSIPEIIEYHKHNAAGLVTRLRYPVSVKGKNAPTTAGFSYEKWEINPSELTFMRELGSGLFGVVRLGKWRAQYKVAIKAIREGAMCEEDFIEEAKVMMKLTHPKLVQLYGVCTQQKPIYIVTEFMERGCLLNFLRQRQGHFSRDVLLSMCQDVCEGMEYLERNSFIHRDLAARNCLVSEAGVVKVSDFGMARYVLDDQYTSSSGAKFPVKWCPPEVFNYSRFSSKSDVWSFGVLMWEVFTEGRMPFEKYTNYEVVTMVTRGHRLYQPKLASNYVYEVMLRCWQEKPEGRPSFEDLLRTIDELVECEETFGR
Conditions: at 0.1 µM.

Test [3] concerns the target T1, Tyrosine-protein kinase Tec (Homo sapiens). Particulars: at 1 µM.
Test [4] deals with Angiopoietin-1 receptor (Homo sapiens) (UniProt Q02763). Conditions: at 0.1 µM.
The target is the same in test [5]. Particulars: at 1 µM.
In test [6] the target is T2, Non-receptor tyrosine-protein kinase TNK1 (Homo sapiens) (UniProt Q13470).
T2 sequence (whole entry): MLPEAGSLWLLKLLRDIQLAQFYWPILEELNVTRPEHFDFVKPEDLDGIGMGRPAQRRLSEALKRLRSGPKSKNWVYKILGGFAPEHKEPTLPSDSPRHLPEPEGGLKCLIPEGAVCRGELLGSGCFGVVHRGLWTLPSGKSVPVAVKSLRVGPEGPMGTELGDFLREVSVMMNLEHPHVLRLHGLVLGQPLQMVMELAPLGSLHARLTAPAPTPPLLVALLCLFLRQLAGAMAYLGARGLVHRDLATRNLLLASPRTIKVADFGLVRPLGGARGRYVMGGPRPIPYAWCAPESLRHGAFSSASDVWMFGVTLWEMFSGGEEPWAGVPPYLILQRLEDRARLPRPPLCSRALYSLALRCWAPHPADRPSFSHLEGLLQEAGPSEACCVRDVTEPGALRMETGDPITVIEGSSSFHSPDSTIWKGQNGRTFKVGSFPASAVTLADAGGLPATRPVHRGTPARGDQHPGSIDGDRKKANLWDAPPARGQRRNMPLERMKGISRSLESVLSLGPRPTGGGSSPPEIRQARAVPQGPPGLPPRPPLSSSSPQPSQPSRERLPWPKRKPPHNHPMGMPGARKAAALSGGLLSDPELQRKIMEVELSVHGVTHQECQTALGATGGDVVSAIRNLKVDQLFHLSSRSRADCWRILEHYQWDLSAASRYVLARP
Particulars: at 0.1 µM.

Test [7] deals with T2, Non-receptor tyrosine-protein kinase TNK1 (Homo sapiens). Particulars: at 1 µM.
For test [8], the target named is Activated CDC42 kinase 1 (Homo sapiens) (UniProt Q07912). Particulars: at 0.1 µM.
Test [9] shares this target. Particulars: at 1 µM.
For test [10], the target named is High affinity nerve growth factor receptor (Homo sapiens) (UniProt P04629). Conditions: at 0.1 µM.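 Also: each value is a mean of replicate percent inhibition readings against TRKA kinase.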

The structures appear in SMILES notation.

Angiopoietin-1 receptor (Homo sapiens), sequence (Q02763 whole entry): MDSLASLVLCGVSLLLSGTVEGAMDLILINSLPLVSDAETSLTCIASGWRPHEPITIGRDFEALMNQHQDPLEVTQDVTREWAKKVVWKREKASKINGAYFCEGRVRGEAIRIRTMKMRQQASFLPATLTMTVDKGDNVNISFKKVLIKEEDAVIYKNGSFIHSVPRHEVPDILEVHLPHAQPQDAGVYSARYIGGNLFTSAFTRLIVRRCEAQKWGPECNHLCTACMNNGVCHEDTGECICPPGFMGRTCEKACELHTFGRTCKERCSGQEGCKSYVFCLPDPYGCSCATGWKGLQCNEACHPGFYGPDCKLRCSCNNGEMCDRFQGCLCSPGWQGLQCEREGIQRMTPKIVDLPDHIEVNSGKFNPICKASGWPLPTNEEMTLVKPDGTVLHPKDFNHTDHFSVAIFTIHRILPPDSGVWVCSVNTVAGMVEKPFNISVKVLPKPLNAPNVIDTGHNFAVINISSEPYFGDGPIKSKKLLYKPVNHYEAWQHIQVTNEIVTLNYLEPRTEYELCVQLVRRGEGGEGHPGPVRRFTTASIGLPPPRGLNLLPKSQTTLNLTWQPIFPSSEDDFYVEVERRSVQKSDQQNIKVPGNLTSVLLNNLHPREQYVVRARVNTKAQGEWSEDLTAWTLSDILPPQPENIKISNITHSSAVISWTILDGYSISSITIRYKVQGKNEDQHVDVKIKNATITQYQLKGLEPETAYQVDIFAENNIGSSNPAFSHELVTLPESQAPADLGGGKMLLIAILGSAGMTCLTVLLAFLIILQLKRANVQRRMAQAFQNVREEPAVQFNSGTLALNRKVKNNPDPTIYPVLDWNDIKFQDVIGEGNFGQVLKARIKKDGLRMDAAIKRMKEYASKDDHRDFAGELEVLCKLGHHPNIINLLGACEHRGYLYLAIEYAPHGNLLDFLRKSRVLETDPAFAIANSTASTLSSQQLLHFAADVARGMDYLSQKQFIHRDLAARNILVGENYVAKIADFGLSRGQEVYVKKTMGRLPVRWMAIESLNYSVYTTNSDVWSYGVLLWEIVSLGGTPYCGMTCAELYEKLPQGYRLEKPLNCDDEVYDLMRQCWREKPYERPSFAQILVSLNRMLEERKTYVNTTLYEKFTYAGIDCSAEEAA
Activated CDC42 kinase 1 (Homo sapiens), sequence (Q07912 whole entry, looked up): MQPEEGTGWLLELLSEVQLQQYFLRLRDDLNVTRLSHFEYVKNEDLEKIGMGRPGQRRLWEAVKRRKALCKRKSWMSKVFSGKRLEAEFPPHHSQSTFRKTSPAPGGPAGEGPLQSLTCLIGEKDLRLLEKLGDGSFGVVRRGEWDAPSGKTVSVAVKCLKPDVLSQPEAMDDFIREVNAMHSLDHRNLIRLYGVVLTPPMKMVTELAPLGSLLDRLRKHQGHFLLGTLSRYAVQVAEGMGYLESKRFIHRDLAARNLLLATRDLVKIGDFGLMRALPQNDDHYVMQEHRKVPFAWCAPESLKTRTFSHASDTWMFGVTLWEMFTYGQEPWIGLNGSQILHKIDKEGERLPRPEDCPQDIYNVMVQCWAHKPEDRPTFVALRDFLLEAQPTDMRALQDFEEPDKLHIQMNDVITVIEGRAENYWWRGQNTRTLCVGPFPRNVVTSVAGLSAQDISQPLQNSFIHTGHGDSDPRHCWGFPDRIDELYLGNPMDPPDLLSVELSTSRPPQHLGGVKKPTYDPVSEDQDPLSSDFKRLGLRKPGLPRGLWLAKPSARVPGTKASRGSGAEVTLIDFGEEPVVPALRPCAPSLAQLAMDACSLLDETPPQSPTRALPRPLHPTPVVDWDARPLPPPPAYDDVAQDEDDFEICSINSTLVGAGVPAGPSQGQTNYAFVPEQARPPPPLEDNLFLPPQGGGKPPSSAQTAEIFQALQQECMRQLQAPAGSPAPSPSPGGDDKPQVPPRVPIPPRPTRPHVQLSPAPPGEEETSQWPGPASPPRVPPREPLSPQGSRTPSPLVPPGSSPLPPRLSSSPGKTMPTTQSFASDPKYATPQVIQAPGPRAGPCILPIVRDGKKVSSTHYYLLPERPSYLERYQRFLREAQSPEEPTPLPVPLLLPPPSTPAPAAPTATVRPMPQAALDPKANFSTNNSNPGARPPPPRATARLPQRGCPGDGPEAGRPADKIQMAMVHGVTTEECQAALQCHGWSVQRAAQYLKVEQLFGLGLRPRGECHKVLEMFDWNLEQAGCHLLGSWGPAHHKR
High affinity nerve growth factor receptor (Homo sapiens), sequence (P04629 33-796 limits assumed): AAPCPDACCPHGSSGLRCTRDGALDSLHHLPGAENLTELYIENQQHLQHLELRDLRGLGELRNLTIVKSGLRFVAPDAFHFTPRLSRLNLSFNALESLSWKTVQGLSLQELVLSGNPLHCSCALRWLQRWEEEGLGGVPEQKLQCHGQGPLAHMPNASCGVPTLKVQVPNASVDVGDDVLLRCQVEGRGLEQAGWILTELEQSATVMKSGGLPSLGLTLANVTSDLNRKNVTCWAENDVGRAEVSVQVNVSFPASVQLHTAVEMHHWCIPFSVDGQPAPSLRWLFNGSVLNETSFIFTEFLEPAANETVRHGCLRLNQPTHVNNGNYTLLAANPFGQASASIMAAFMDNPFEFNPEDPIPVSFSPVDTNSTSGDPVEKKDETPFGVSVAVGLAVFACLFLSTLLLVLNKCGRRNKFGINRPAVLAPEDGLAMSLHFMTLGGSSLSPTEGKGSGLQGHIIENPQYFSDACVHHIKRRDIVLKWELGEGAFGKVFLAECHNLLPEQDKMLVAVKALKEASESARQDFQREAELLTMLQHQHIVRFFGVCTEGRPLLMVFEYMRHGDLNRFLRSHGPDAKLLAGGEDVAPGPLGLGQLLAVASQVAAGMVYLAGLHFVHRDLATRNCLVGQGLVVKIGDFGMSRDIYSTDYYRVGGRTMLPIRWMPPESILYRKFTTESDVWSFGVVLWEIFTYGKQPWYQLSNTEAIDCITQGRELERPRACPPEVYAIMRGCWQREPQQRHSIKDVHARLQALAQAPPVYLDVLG

Broadly, the inhibition is the change of the read-out against control, counted positive when it falls. As to `COc1ccc2c(-c3ccnc(Nc4cccc(OC(F)(F)F)c4)n3)cnn2n1`, the inhibition was -3.35% in [1]; 6.32% in test [2]; 11.9% in [3]; 1.4% in test [4]; 4.58% in [5]; 9.21% in test [6]. In addition, the inhibition in test [7] stood at 45%; in test [8] it was 1.32%; in test [9], 3.83%; in [10], 4.63%.

For the compound `CCCN1CCC(c2ccc(Nc3nc(Nc4cc(F)ccc4C(N)=O)c4cc[nH]c4n3)c(OC)c2)CC1`, the inhibition stood at 73.4% in [1]; 2.15% in test [2]; 7.76% in test [3]; 2.84% in [4]; 4.59% in test [5]; 46.4% in [6]. For the same compound, the inhibition in test [7] was 92.8%; in test [8] it was 5.57%; in [9], 44.3%; in test [10], 1.74%.

As to `COc1cc(N2CCN(C(C)C)CC2)ccc1Nc1nc(Nc2ccc(F)cc2C(N)=O)c2cc[nH]c2n1`, the inhibition in test [1] came to 35.9%; in [2] it was 6.32%; in [3], 3.59%; in test [4], 4.35%; in test [5], 3.7%; in [6], 34.7%. For the same compound, the inhibition in test [7] was 74.1%; in [8] it was 10.8%; in [9], 61.7%; in test [10] it was -1.19%.

For `CCOc1ccc2c(-c3ccnc(Nc4cccc(C(F)(F)F)c4)n3)cnn2n1`, the inhibition in test [1] is -6.38%; in test [2], -0.08%; in test [3], 4.44%; in test [4] it was 1.3%; in test [5], 7.44%; in [6], -0.72%. Moreover, the inhibition turned out to be 14.7% in test [7], 0.55% in test [8], 0.5% in [9] and 0.72% in test [10].

As to `NS(=O)(=O)c1ccc(N/N=C2\C(=O)Nc3ccc4ncccc4c32)cc1`, the inhibition in [1] was found to be 22.4%; in test [2] it was 8.53%; in test [3], 38.3%; in test [4] it was 5.02%; in [5], 11.5%; in [6], 14.6%. The inhibition was determined as 56.8% in test [7], 1.85% in [8], 8.38% in test [9] and 6.88% in test [10].

With `COC(=O)Nc1nc2ccc(Oc3ccc(NC(=O)Nc4cccc(Cl)c4)cc3)cc2[nH]1`, the inhibition in test [1] is 0.56%; in test [2], -0.16%; in [3] it was 1.83%; in test [4], 17.1%; in [5], 44.7%; in test [6], 2.25%. Moreover, the inhibition in test [7] was 7.76%; in test [8] it was 0.12%; in test [9] it was -0.32%; in test [10], 15.6%.

On to `Fc1ccc(-c2nn3ncccc3c2-c2ccnc(Nc3ccc4c(c3)OCCO4)n2)cc1`, for which the inhibition in test [1] was -3.1%; in test [2], 11.3%; in test [3] it was 45.3%; in [4] it was 6.26%; in test [5], 23.4%; in [6], 8.48%. The inhibition in test [7] worked out at 30.4%; in test [8] it was 1.35%; in test [9], 13%; in test [10], 2.82%.

Turning to `CS(=O)(=O)CCNCc1coc(-c2ccc3ncnc(Nc4ccc(OCc5ccccc5)cc4)c3c2)c1`, the inhibition is 3.66% in test [1]; 4.07% in [2]; 6.39% in test [3]; 3.15% in [4]; 4.19% in test [5]; 4.53% in test [6]. In addition, the inhibition came out at 7.58% in test [7], 1.22% in test [8], 2.21% in test [9] and 1.72% in [10].

Take `O=C(Nc1n[nH]c2cc(-c3ccc(F)cc3)ccc12)C1CC1`: the inhibition in test [1] was determined as 1.05%; in test [2], 3.06%; in test [3], 4.11%; in test [4], 1.89%; in test [5] it was 6.64%; in test [6] it was 0.9%. Also, the inhibition in test [7] amounted to 5.38%; in test [8], 0.53%; in [9], 1.19%; in test [10], 4.77%.

Take `COC(=O)c1sc(-n2cnc3cc(OC)c(OC)cc32)cc1OCc1ccccc1C(F)(F)F`: the inhibition in test [1] is 1.09%; in [2], 3.18%; in test [3] it was 6.98%; in [4], 4.13%; in test [5], 14.3%; in test [6] it was 8.49%. For the same compound, the inhibition in test [7] came out at 4.49%; in test [8] it was 0.92%; in [9], 5.56%; in test [10], 3.76%.

In the case of `CC1=C(C(=O)Nc2cc(Cl)c3[nH]ncc3c2)C(c2ccc(C(F)(F)F)cc2)CC(=O)N1` (stereo not given), the inhibition worked out at 1.05% in [1]; 3.36% in [2]; 6.05% in test [3]; 4.83% in test [4]; 5.04% in test [5]; 4.45% in test [6]. For the same compound, the inhibition stood at 3.87% in test [7], 0.65% in test [8], 2.37% in test [9] and 3.77% in [10].

Regarding `CC(C)(CO)CNC(=O)c1ccc2c(c1)/C(=N/Nc1ccc(S(N)(=O)=O)cc1)C(=O)N2`, the inhibition in test [1] is -2.05%; in test [2] it was 0.59%; in test [3], 5.32%; in test [4], -0.74%; in test [5], 0.79%; in test [6], 0.66%. Moreover, the inhibition in test [7] is 10.3%; in test [8] it was -0.56%; in [9], 0.03%; in test [10] it was 1.4%.

Regarding `Fc1cccc(COc2ccc(Nc3ncnc4sc(-c5ccco5)cc34)cc2Cl)c1`, the inhibition is -6.92% in test [1]; 0.94% in test [2]; 5.13% in test [3]; 4.1% in test [4]; 6.76% in test [5]; 1.8% in test [6]. Further, the inhibition turned out to be 17% in test [7], 1.13% in test [8], 1.93% in test [9] and 1.02% in test [10].

Consider `COc1cc2c(cc1Nc1nc(Nc3ccsc3C(N)=O)c3cc[nH]c3n1)N(C(=O)CN(C)C)CCC2(C)C`, for which the inhibition came to 4.93% in test [1]; 5.38% in [2]; 8.93% in test [3]; 1.06% in test [4]; 3.63% in test [5]; 60.5% in [6]. Also, the inhibition in test [7] came out at 89.3%; in test [8] it was 6.79%; in test [9], 43.5%; in [10], 2.83%.

Consider `CS(=O)(=O)CCNCc1ccc(-c2ccc3ncnc(Nc4ccc(OCc5ccccc5)c(C(F)(F)F)c4)c3c2)o1`, for which the inhibition in [1] is -5.62%; in test [2], 0.36%; in [3] it was 3.4%; in test [4] it was 0.1%; in test [5], 4.31%; in test [6], 1.84%. Also, the inhibition in test [7] worked out at 9.92%; in test [8], 0.97%; in test [9] it was 1.65%; in [10], 2%.

Take `CC(=O)Nc1cccc(C#Cc2cncnc2Nc2ccc(OCc3cccc(F)c3)c(Cl)c2)c1`: the inhibition came to 0.71% in [1]; 5.52% in [2]; 8.88% in test [3]; 1.44% in test [4]; 7.33% in [5]; 0.67% in test [6]. In addition, the inhibition in test [7] is 1.04%; in [8], 1.8%; in test [9], 5.63%; in test [10] it was 0.89%.

Take `Cc1ccc(O)cc1Nc1ccnc2cc(-c3ccccn3)ccc12`: the inhibition in test [1] was found to be 1.9%; in test [2], 46%; in test [3], 83.4%; in [4], 7.91%; in test [5] it was 48.2%; in test [6], 8.49%. The inhibition turned out to be 38.1% in test [7], 2.64% in test [8], 18% in test [9] and 4% in test [10].
